Measurements as given in the supplement of paper PMC10037445.
Whole data set: some 2,900 compounds, median “NF-kB SEAP reporter activity, fold change vs agonist alone” near 0.99, cut for the highest 2% near 2.6. The sample holds the highest values, similar compounds and a random draw of the others, so the mix is not that of the screen.

Columns and labels:
RAW-Dual [1] = experiment: NF-kB SEAP reporter activity, fold change vs agonist alone; higher = enhanced NF-kB activity
Summary of the method: (§1)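 RAW-Dual macrophages (50,000 cells/well in DMEM, 384-well plates) received 50 nL of library stock by pin tool, then a PRR agonist 1 h later, and were kept at 37 °C, 5% CO2. After 20 hours, supernatant was read for IRF by QuantiLuc luminescence and for NF-κB by QuantiBlue absorbance at 620 nm. Reporter activity is fold change over agonist-alone wells. Cytotoxic wells had IncuCyte confluency below 70% of agonist controls in both mask sets.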

RAW-Dual [2] = experiment: NF-kB SEAP reporter activity, fold change vs agonist alone; cytotoxicity flag (confluency mask): cytotoxic (confluency <70% of control); higher = enhanced NF-kB activity
Summary of the method: as §1

RAW-Dual [3] = experiment: NF-kB SEAP reporter activity, fold change vs agonist alone; cytotoxicity flag (confluency mask): not cytotoxic; higher = enhanced NF-kB activity
Summary of the method: as §1

[4] = library stock concentration (final ~1000-fold dilution): 10 mM, cytotoxicity flag (confluency mask): cytotoxic (confluency <70% of control), agonist: Imiquimod (TLR7) […]
[5] = library stock concentration (final ~1000-fold dilution): 10 mM, cytotoxicity flag (confluency mask): cytotoxic (confluency <70% of control), agonist: MPLA (TLR4) […]
[6] = agonist: ODN 1826 (TLR9) 0.5 ug/mL
[7] = agonist: Pam2CSK4 (TLR2/6) 0.1 ug/mL
[8] = agonist: Pam3CSK4 (TLR2/1) 0.1 ug/mL
[9] = library stock concentration (final ~1000-fold dilution): 10 mM, cytotoxicity flag (confluency mask): not cytotoxic, agonist: Imiquimod (TLR7) […]
[10] = library stock concentration (final ~1000-fold dilution): 10 mM, cytotoxicity flag (confluency mask): not cytotoxic, agonist: MPLA (TLR4) […]

Question: Which “NF-kB SEAP reporter activity” value (RAW-Dual [1]; [4]) does the source give for `COc1cc2nc(N3CCCN(C)CC3)nc(NC3CCN(Cc4ccccc4)CC3)c2cc1OC.Cl.Cl.Cl` here?
Answer: Its value is 0.133.

Question: And the “NF-kB SEAP reporter activity” value (RAW-Dual [1]; [5])?
Answer: The value was 0.247.

Question: Which results are given for `COc1cc2nc(N3CCCN(C)CC3)nc(NC3CCN(Cc4ccccc4)CC3)c2cc1OC.Cl.Cl.Cl` (library stock concentration (final ~1000-fold dilution): 10 mM)?
Answer: NF-kB SEAP reporter activity (RAW-Dual [2]; agonist: LPS (TLR4) 0.1 ug/mL): 0.248; NF-kB SEAP reporter activity (RAW-Dual [2]; [6]): 0.189; NF-kB SEAP reporter activity (RAW-Dual [2]; [7]): 0.092; NF-kB SEAP reporter activity (RAW-Dual [2]; [8]): 0.13

Question: Which “NF-kB SEAP reporter activity” value (RAW-Dual [3]; agonist: LPS (TLR4) 0.1 ug/mL) does the source give for `CC(=O)OC1(C(C)=O)CCC2C3C=C(Cl)C4=CC(=O)CCC4(C)C3CCC21C` (stereo not drawn) (library stock concentration (final ~1000-fold dilution): 10 mM) here?
Answer: Its value is 1.21.

Question: What about the “NF-kB SEAP reporter activity” value (RAW-Dual [3]; [6]) of the same molecule?
Answer: The value was 1.14.

Question: What about the “NF-kB SEAP reporter activity” value (RAW-Dual [3]; [7]) of the same molecule?
Answer: Its value is 1.08.

Question: What about the “NF-kB SEAP reporter activity” value (RAW-Dual [3]; [8]) of the same molecule?
Answer: The value was 1.16.

Question: How did the “NF-kB SEAP reporter activity” value (RAW-Dual [1]; [9]) turn out when `CC(=O)OC1(C(C)=O)CCC2C3C=C(Cl)C4=CC(=O)CCC4(C)C3CCC21C` (stereo not drawn) was run?
Answer: Its value is 1.28.

Question: And the “NF-kB SEAP reporter activity” value (RAW-Dual [1]; [10])?
Answer: Its value is 1.12.

Question: Which results are given for `CN1c2ccccc2C(=O)Nc2cnc(Nc3ccc(N4CCC(O)CC4)cc3)nc21`?
Answer: NF-kB SEAP reporter activity (RAW-Dual [1]; [9]): 0.788; NF-kB SEAP reporter activity (RAW-Dual [1]; [10]): 1.02

Question: Which “NF-kB SEAP reporter activity” value (RAW-Dual [2]; agonist: LPS (TLR4) 0.1 ug/mL) does the source give for `Cc1nc(Nc2cnn(C3CCNCC3)c2)nc2c1N(C)C(=O)c1cc3ccccc3cc1N2C` (library stock concentration (final ~1000-fold dilution): 10 mM) here?
Answer: The value was 3.03.

Question: And the “NF-kB SEAP reporter activity” value (RAW-Dual [2]; [6])?
Answer: The value was 0.387.

Question: And the “NF-kB SEAP reporter activity” value (RAW-Dual [2]; [7])?
Answer: The value was 1.11.

Question: And the “NF-kB SEAP reporter activity” value (RAW-Dual [2]; [8])?
Answer: The value was 2.25.

Question: Which “NF-kB SEAP reporter activity” value (RAW-Dual [1]; [4]) does the source give for `Cc1ccc(Oc2ccnc3cc(-c4cnn(C5CCNCC5)c4)ccc23)cc1` here?
Answer: Its value is 0.526.

Question: And the “NF-kB SEAP reporter activity” value (RAW-Dual [1]; [5])?
Answer: The value was 0.922.

Question: Which results are given for `Cc1ccc(Oc2ccnc3cc(-c4cnn(C5CCNCC5)c4)ccc23)cc1` (library stock concentration (final ~1000-fold dilution): 10 mM)?
Answer: NF-kB SEAP reporter activity (RAW-Dual [2]; agonist: LPS (TLR4) 0.1 ug/mL): 0.433; NF-kB SEAP reporter activity (RAW-Dual [2]; [6]): 0.213; NF-kB SEAP reporter activity (RAW-Dual [2]; [7]): 0.181; NF-kB SEAP reporter activity (RAW-Dual [2]; [8]): 0.175

Question: For `CN1c2ccccc2C(=O)Nc2cnc(Nc3ccc(N4CCC(O)CC4)cc3)nc21` (library stock concentration (final ~1000-fold dilution): 10 mM), which “NF-kB SEAP reporter activity” value (RAW-Dual [3]; agonist: LPS (TLR4) 0.1 ug/mL) is on record?
Answer: The value was 1.91.

Question: What about the “NF-kB SEAP reporter activity” value (RAW-Dual [3]; [6]) of the same molecule?
Answer: The value was 1.18.

Question: And the “NF-kB SEAP reporter activity” value (RAW-Dual [3]; [7])?
Answer: The value was 0.763.

Question: And the “NF-kB SEAP reporter activity” value (RAW-Dual [3]; [8])?
Answer: The value was 0.946.

Question: For `Cc1nc(Nc2cnn(C3CCNCC3)c2)nc2c1N(C)C(=O)c1cc3ccccc3cc1N2C`, which “NF-kB SEAP reporter activity” value (RAW-Dual [1]; [4]) is on record?
Answer: The value was 1.56.

Question: And the “NF-kB SEAP reporter activity” value (RAW-Dual [1]; [5])?
Answer: The value was 2.88.

Question: What does the source list for `CC1CC(=O)c2c(ccc3c2C(=O)c2cccc(O)c2C3=O)C1` (stereo not drawn) (library stock concentration (final ~1000-fold dilution): 10 mM)?
Answer: NF-kB SEAP reporter activity (RAW-Dual [3]; agonist: LPS (TLR4) 0.1 ug/mL): 1.64; NF-kB SEAP reporter activity (RAW-Dual [3]; [6]): 1.14; NF-kB SEAP reporter activity (RAW-Dual [3]; [7]): 1.09; NF-kB SEAP reporter activity (RAW-Dual [3]; [8]): 0.991

Question: How did the “NF-kB SEAP reporter activity” value (RAW-Dual [1]; [9]) turn out when `CC1CC(=O)c2c(ccc3c2C(=O)c2cccc(O)c2C3=O)C1` (stereo not drawn) was run?
Answer: The value was 1.02.

Question: What about the “NF-kB SEAP reporter activity” value (RAW-Dual [1]; [10]) of the same molecule?
Answer: Its value is 1.26.

Question: Which “NF-kB SEAP reporter activity” value (RAW-Dual [1]; [9]) does the source give for `CC(NC(=O)C(NC(=O)OCc1ccccc1)C(C)C)C(=O)NC(CC(=O)O)C(=O)CF` (stereo not drawn) here?
Answer: The value was 0.964.

Question: And the “NF-kB SEAP reporter activity” value (RAW-Dual [1]; [10])?
Answer: Its value is 0.934.

Question: With `CC(NC(=O)C(NC(=O)OCc1ccccc1)C(C)C)C(=O)NC(CC(=O)O)C(=O)CF` (stereo not drawn) (library stock concentration (final ~1000-fold dilution): 10 mM) as the molecule, how does the “NF-kB SEAP reporter activity” value (RAW-Dual [3]; agonist: LPS (TLR4) 0.1 ug/mL) read?
Answer: Its value is 1.23.

Question: What about the “NF-kB SEAP reporter activity” value (RAW-Dual [3]; [6]) of the same molecule?
Answer: Its value is 0.939.

Question: What about the “NF-kB SEAP reporter activity” value (RAW-Dual [3]; [7]) of the same molecule?
Answer: Its value is 0.948.

Question: What about the “NF-kB SEAP reporter activity” value (RAW-Dual [3]; [8]) of the same molecule?
Answer: The value was 1.03.

Question: `CCCC1CC(C(=O)NC(C(C)Cl)C2OC(SC)C(O)C(O)C2O)N(C)C1.Cl.O` (stereo not drawn) (library stock concentration (final ~1000-fold dilution): 10 mM) was tested. Which “NF-kB SEAP reporter activity” value (RAW-Dual [3]; agonist: LPS (TLR4) 0.1 ug/mL) did it give?
Answer: The value was 1.29.

Question: And the “NF-kB SEAP reporter activity” value (RAW-Dual [3]; [6])?
Answer: Its value is 0.918.

Question: What about the “NF-kB SEAP reporter activity” value (RAW-Dual [3]; [7]) of the same molecule?
Answer: The value was 0.831.

Question: And the “NF-kB SEAP reporter activity” value (RAW-Dual [3]; [8])?
Answer: The value was 0.973.

Question: How did the “NF-kB SEAP reporter activity” value (RAW-Dual [1]; [10]) turn out when `CCCC1CC(C(=O)NC(C(C)Cl)C2OC(SC)C(O)C(O)C2O)N(C)C1.Cl.O` (stereo not drawn) was run?
Answer: The value was 1.07.

Question: With `C/C(=N\NC(=O)c1cccc(S(=O)(=O)N2CCOCC2)c1)c1cc(Cl)ccc1O` as the molecule, how does the “NF-kB SEAP reporter activity” value (RAW-Dual [1]; [9]) read?
Answer: The value was 1.53.

Question: And the “NF-kB SEAP reporter activity” value (RAW-Dual [1]; [10])?
Answer: Its value is 1.65.

Question: For `O=C(Nc1cccc(Br)c1)c1cccc(S(=O)(=O)N2CCCCCC2)c1` (library stock concentration (final ~1000-fold dilution): 10 mM), which “NF-kB SEAP reporter activity” value (RAW-Dual [3]; agonist: LPS (TLR4) 0.1 ug/mL) is on record?
Answer: Its value is 0.803.

Question: What about the “NF-kB SEAP reporter activity” value (RAW-Dual [3]; [6]) of the same molecule?
Answer: Its value is 1.79.

Question: And the “NF-kB SEAP reporter activity” value (RAW-Dual [3]; [7])?
Answer: Its value is 1.02.

Question: What about the “NF-kB SEAP reporter activity” value (RAW-Dual [3]; [8]) of the same molecule?
Answer: The value was 0.939.

Question: With `O=C(Nc1cccc(Br)c1)c1cccc(S(=O)(=O)N2CCCCCC2)c1` as the molecule, how does the “NF-kB SEAP reporter activity” value (RAW-Dual [1]; [9]) read?
Answer: The value was 1.56.

Question: And the “NF-kB SEAP reporter activity” value (RAW-Dual [1]; [10])?
Answer: Its value is 1.26.

Question: How did the “NF-kB SEAP reporter activity” value (RAW-Dual [3]; agonist: LPS (TLR4) 0.1 ug/mL) turn out when `C/C(=N\NC(=O)c1cccc(S(=O)(=O)N2CCOCC2)c1)c1cc(Cl)ccc1O` (library stock concentration (final ~1000-fold dilution): 10 mM) was run?
Answer: The value was 2.6.

Question: What about the “NF-kB SEAP reporter activity” value (RAW-Dual [3]; [6]) of the same molecule?
Answer: The value was 1.9.

Question: And the “NF-kB SEAP reporter activity” value (RAW-Dual [3]; [7])?
Answer: Its value is 1.52.

Question: What about the “NF-kB SEAP reporter activity” value (RAW-Dual [3]; [8]) of the same molecule?
Answer: Its value is 2.48.

Question: Which results are given for `O=C(O)CCn1c2c(c3ccccc31)CC(NS(=O)(=O)c1ccc(F)cc1)CC2` (stereo not drawn) (library stock concentration (final ~1000-fold dilution): 10 mM)?
Answer: NF-kB SEAP reporter activity (RAW-Dual [3]; agonist: LPS (TLR4) 0.1 ug/mL): 1.07; NF-kB SEAP reporter activity (RAW-Dual [3]; [6]): 0.99; NF-kB SEAP reporter activity (RAW-Dual [3]; [7]): 1.13; NF-kB SEAP reporter activity (RAW-Dual [3]; [8]): 1.07

Question: How did the “NF-kB SEAP reporter activity” value (RAW-Dual [1]; [10]) turn out when `O=C(O)CCn1c2c(c3ccccc31)CC(NS(=O)(=O)c1ccc(F)cc1)CC2` (stereo not drawn) was run?
Answer: The value was 1.07.

Question: Which results are given for `COc1cc(C=CC(=O)CC(=O)C=Cc2ccc(O)c(OC)c2)ccc1O`?
Answer: NF-kB SEAP reporter activity (RAW-Dual [1]; library stock concentration (final ~1000-fold dilution): 100 mM, cytotoxicity flag (confluency mask): not cytotoxic, agonist: Imiquimod (TLR7) […]): 0.155; NF-kB SEAP reporter activity (RAW-Dual [1]; library stock concentration (final ~1000-fold dilution): 100 mM, cytotoxicity flag (confluency mask): not cytotoxic, agonist: MPLA (TLR4) […]): 0.257

Question: `COc1cc(/C=C/C(=O)O)ccc1O` was tested. Which “NF-kB SEAP reporter activity” value (RAW-Dual [1]; [9]) did it give?
Answer: The value was 0.903.

Question: And the “NF-kB SEAP reporter activity” value (RAW-Dual [1]; [10])?
Answer: Its value is 1.09.
